Inconclusive results are not listed. Activity calls are given as the source filed them. Calls follow the shape of the dose curve; as a rule, active = well fitted activation curve with a large enough effect; inconclusive = small, poorly fitted or top-dose-only effect; inactive = flat fitted curve, though single readings scatter.
Experiment: qHTS for Inhibitors of Cell Surface uPA Generation: Confirmatory Assay for Cherry-picked Compounds; as to inhibition: 0% is about no effect
Details: cell surface uPA activity generation, qHTS confirmation; series mostly up to 115 µM; inhibition: at the top concentration
In short: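 RAW 264.7 cells at 4000/well, incubated overnight, then treated with compounds. After 24 h at 37 C, viability was read by ATPlite luminescence. An increase in signal indicates blocked uPA-dependent LF entry.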
For `COc1cccc(NC(=S)NCc2ccc3c(c2)cc(C)n3C)c1`, the “inhibition” value was -3.09% (inactive).
With `Cn1c(=O)c(=O)n(C)c2cc(S(=O)(=O)CCC(=O)Nc3ccc(F)cc3)ccc21` the “inhibition” value was 0.947% (inactive).
With `COc1ccc(NS(=O)(=O)c2cc3c(cc2C)NC(=O)CO3)c(OC)c1` the “inhibition” value was -1.01% (inactive).
With `COc1ccc(NS(=O)(=O)c2cccc(C(=O)NCc3ccccc3CN3CCCC3)c2)cc1` the Potency was 7.36 µM (active).
In the case of `CCOC(=O)C1=C(CN2CCN(C(=O)c3ccco3)CC2)NC(=O)NC1c1ccccc1` (centres undefined), the “inhibition” value is reported as -0.297% (inactive).
With `O=C(COC(=O)/C=C/c1cccc(F)c1)Nc1ccccc1` the “inhibition” value was -1.02% (inactive).
For `O=C(Nc1ccc(Cl)cc1)Nc1nnc(-c2ccncc2)s1`, the “inhibition” value was -3.24% (inactive).
For `O=C(O)c1ccccc1/C=N/NC(=S)NC1CCCCC1`, the “inhibition” value was 0.423% (inactive).
For `CCc1ccc(S(=O)(=O)NCCc2cn3cccc(C)c3n2)s1`, the “inhibition” value was -2.57% (inactive).
For `CCN(CC)S(=O)(=O)c1cc(NC(=O)COC(=O)C2CCC2)ccc1C`, the “inhibition” value was -0.16% (inactive).
With `CCCCCN(C(=O)CCC(=O)OCCOc1cccc(Cl)c1)c1c(N)n(CCCC)c(=O)[nH]c1=O` the “inhibition” value was -1.16% (inactive).
With `CCn1nc(NS(=O)(=O)c2ccccc2)c2cc3cc(C)ccc3nc21` the “inhibition” value was -3.18% (inactive).
For `Cc1ccc(S(=O)(=O)N2CCOCC2)cc1NC(=O)CSc1nc(N)cc(N)n1`, the “inhibition” value was -3.34% (inactive).
For `CCOc1cc(/C=C(\C#N)C(=O)NCc2cccnc2)ccc1O`, the “inhibition” value was -2.42% (inactive).
With `COc1cccc(C(=O)NCC(c2ccco2)N2CCc3ccccc3C2)c1` (centres undefined) the “inhibition” value was 0.309% (inactive).
In the case of `Cc1nc(N2CCN(c3ccc(Cl)cc3)CC2)[nH]c(=O)c1C`, the “inhibition” value is reported as 0.535% (inactive).
In the case of `COc1ccc(-c2sc3ccccc3c2C#CCO)cc1`, the “inhibition” value is reported as -2.84% (inactive).
In the case of `COc1ccccc1NC(=O)Cn1ncc2c1-c1ccccc1OC2`, the “inhibition” value is reported as -1.12% (inactive).
With `Cc1nn(-c2ccc(F)cc2)c(C)c1NS(=O)(=O)c1ccc(Cl)cc1` the “inhibition” value was -2% (inactive).
With `CCCCNc1c(-c2ccc(-c3cccc(Cl)c3)cc2)nc2ccccn12` the “inhibition” value was -3.49% (inactive).
With `Cc1cc(=O)[nH]c2c(C)cc(S(=O)(=O)Nc3ccc(O)cc3)cc12` the “inhibition” value was -1.83% (inactive).
For `OCC[C@@H]1C[C@H](O)[C@@H](O)[C@]2(OCCc3ccccc32)O1`, the “inhibition” value was -1.16% (inactive).
In the case of `O=C(NCCN1CCOCC1)c1ccc2c(c1)N(Cc1ccc(Cl)cc1)CCS2`, the “inhibition” value is reported as 1.95% (inactive).
For `CC(C)Cn1cnc2c1c(=O)[nH]c(=O)n2Cc1ccccc1`, the “inhibition” value was 1.57% (inactive).
In the case of `COc1ccc(NC(=O)/C(N=Nc2cc(S(=O)(=O)Nc3ccc(OC)cc3)ccc2OC)=C(\C)O)cc1`, the “inhibition” value is reported as -1.65% (inactive).
For `CC(C)(C)OC(=O)NCCCCCNC(=O)c1[nH]cnc1C(=O)Nc1ccc(Cl)cc1`, the “inhibition” value was -1.98% (inactive).
With `Cc1oc(-c2ccccc2F)nc1CS(=O)CC(=O)NCc1ccc(F)cc1` (centres undefined) the “inhibition” value was -1.82% (inactive).
For `CC1(C)CC2(CC(c3ccccc3)Oc3cc(O)ccc32)NC(=S)N1` (centres undefined), the “inhibition” value was -1.51% (inactive).
For `Cc1ccc(C)c(NC(=O)CCN2CCN(c3ccccc3F)CC2)c1`, the “inhibition” value was -0.576% (inactive).
With `Cc1[nH]c(=O)[nH]c(=O)c1S(=O)(=O)N1CCCc2ccccc21` the “inhibition” value was -1.5% (inactive).
In the case of `CCOc1cc(N2CCOCC2)c(OCC)cc1NC(=O)c1[nH]c(C)c(C(C)=O)c1C`, the “inhibition” value is reported as -2.42% (inactive).
With `O=c1[nH]c2ccccc2cc1CN(CC1CCCO1)S(=O)(=O)c1ccccc1` (centres undefined) the “inhibition” value was -0.407% (inactive).
With `O=C(CCc1ccccc1)NNC(=O)c1cccc(F)c1` the “inhibition” value was -2.32% (inactive).
For `CCOc1ncccc1C(=O)NCc1ccccc1Cl`, the “inhibition” value was 0.688% (inactive).
In the case of `CCN(C(=O)CSc1ncnc2sccc12)c1c(N)n(Cc2ccccc2)c(=O)[nH]c1=O`, the “inhibition” value is reported as 0.737% (inactive).
For `Cn1c(CN2CCCC2)nc2cc(NC(=O)COc3ccccc3)ccc21`, the “inhibition” value was -2.79% (inactive).
With `CCCOc1ccc(S(=O)(=O)NNC(=O)c2cc3ccccc3o2)cc1` the “inhibition” value was -3.45% (inactive).
With `CC(OC(=O)c1cccc(-n2cnnn2)c1)C(=O)Nc1ccc(F)c(F)c1F` (centres undefined) the “inhibition” value was -3.23% (inactive).
In the case of `COc1cccc(C2CC(c3ccc(C)cc3)n3ncnc3N2)c1` (centres undefined), the “inhibition” value is reported as 0.338% (inactive).
Potency is read from the fitted curve at half-maximal effect.
